The source of these data is the supplement of paper PMC6411743.

For the assay, the target named is T1, UniProt O00255|O00255-2|O00255-3.
T1 sequence (whole entry): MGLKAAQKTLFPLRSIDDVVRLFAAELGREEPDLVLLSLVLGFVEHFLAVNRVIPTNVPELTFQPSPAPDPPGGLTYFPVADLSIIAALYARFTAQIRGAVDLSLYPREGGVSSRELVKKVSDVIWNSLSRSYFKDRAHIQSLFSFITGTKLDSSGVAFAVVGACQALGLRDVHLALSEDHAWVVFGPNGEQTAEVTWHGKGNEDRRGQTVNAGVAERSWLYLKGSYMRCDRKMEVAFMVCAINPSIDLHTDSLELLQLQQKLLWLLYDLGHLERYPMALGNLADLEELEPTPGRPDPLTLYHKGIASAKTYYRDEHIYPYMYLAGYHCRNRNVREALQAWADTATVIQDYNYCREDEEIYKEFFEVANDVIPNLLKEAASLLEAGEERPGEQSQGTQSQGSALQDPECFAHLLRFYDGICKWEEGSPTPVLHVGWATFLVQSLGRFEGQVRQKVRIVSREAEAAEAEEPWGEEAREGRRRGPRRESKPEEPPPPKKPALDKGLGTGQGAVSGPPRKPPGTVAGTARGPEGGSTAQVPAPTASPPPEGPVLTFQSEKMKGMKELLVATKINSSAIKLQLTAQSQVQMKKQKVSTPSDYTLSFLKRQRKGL
The assay is described as follows: NP40-soluble protein abundance relative to vehicle (solubility fold change) (ratio); higher = more soluble protein in presence of GTP. On the procedure: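 Solubility proteome profiling in Jurkat crude lysate. Lysate was treated with Mg-GTP (0.1-10 mM) for 10 min at room temperature and 3 min at 37 °C, then solubilised with 0.8% NP40 and benzonase, followed by ultracentrifugation. Proteins were quantified by TMT10 LC-MS/MS; the value is the NP40-soluble abundance relative to the NP40-processed vehicle, from 3 independent experiments.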

± gives the standard deviation of the averaged measurements. Of roughly 5,400 targets only a part is listed; those with the largest changes were picked by preference.

Regarding `Nc1nc2c(ncn2[C@@H]2O[C@H](COP(=O)(O)OP(=O)(O)OP(=O)(O)O)[C@@H](O)[C@H]2O)c(=O)[nH]1` [guanosine triphosphate], the NP40-soluble protein abundance (concentration: 0.1mM) was found to be 1.05 ± 0.044; the NP40-soluble protein abundance (concentration: 0.5mM) was determined as 1.04 ± 0.043; the NP40-soluble protein abundance (concentration: 1mM) was 1.04 ± 0.065; the NP40-soluble protein abundance (concentration: 2mM) was determined as 1.07 ± 0.023; the NP40-soluble protein abundance (concentration: 4mM) came out at 1.16 ± 0.069; the NP40-soluble protein abundance (concentration: 6mM) came out at 1.14 ± 0.025. The NP40-soluble protein abundance amounted to 1.2 ± 0.016 (concentration: 8mM) and 1.21 ± 0.023 (concentration: 10mM).
